Reference: PMC7862700, “An all-to-all approach to the identification of sequence-specific readers for epigenetic DNA modifications on cytosine”

How the values were obtained:
Experiment in all cases: DAPPL (digital affinity profiling via proximity ligation, sequencing); 10 mM Tris-HCl pH 7.5, 50 mM NaCl, 1 mM DTT, 4% glycerol, room temperature, 30 min; GST-TFs on glutathione beads, 16-mer random dsDNA library, 0.1% formaldehyde crosslink after washing; high values mean tight binding
[1] = molecular target: T1, FLI1 (Homo sapiens, UniProt Q01543 1-452); details: protein: recombinant; tags: N-terminal GST; dsDNA, one strand shown
T1 sequence: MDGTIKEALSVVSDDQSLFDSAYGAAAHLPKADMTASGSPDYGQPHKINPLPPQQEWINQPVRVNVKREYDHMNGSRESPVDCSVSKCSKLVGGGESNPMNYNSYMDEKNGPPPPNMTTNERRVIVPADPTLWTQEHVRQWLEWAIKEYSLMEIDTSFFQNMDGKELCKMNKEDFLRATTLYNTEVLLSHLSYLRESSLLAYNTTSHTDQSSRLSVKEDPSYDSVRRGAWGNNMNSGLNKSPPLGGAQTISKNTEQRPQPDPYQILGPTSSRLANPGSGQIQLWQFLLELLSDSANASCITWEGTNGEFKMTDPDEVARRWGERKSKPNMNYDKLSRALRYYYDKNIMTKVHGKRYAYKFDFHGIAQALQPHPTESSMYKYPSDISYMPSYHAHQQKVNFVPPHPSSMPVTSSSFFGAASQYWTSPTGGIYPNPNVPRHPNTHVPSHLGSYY
How it was run: (§1)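 In yeast, human transcription factors were expressed with a GST fusion, then pulled down on glutathione beads and given DNA barcodes. Pooled with a tag-only sample, they were exposed to 200 nmole of a 16-mer random double-stranded DNA library (Tris/NaCl/DTT/glycerol buffer, room temperature, 30 min), washed, crosslinked with 0.1% formaldehyde, proximity-ligated using BsaI/T4 ligase for 1 h at 37 °C, PCR-amplified and read on an Illumina NextSeq500. Each hexamer's frequency of reads for a factor, divided by the matching frequency for the tag-only sample, gives the binding signal.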

[2] = molecular target: T2, ELK1 (Homo sapiens, UniProt P19419 1-428); details: protein: recombinant; tags: N-terminal GST; dsDNA, one strand shown
T2 sequence: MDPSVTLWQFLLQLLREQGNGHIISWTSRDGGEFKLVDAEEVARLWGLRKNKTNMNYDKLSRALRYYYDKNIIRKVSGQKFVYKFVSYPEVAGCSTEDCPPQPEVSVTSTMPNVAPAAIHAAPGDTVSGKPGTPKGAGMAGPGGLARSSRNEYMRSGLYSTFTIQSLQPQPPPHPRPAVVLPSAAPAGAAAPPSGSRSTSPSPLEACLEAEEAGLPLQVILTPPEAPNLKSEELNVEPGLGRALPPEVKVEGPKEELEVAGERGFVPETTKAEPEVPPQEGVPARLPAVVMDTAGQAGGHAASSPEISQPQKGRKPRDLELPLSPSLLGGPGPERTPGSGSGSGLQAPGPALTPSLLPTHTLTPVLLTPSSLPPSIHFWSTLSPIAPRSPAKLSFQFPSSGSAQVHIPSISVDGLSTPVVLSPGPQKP
How it was run: as §1

[3] = molecular target: T3, GABPA (Homo sapiens, UniProt Q06546 1-454); details: protein: recombinant; tags: N-terminal GST; dsDNA, one strand shown
T3 sequence: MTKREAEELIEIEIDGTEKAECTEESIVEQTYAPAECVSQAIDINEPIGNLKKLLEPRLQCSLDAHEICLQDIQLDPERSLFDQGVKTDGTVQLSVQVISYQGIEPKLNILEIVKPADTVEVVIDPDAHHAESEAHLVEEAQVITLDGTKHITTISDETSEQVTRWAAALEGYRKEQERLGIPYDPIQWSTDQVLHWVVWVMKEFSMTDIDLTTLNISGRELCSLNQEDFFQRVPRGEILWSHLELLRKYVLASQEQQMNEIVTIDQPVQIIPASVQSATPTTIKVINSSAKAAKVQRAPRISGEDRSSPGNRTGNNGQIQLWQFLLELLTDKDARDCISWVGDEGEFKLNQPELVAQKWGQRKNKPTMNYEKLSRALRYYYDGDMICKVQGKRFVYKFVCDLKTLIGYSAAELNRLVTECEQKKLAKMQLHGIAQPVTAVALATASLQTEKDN
How it was run: as §1

[4] = molecular target: T4, ERG (Homo sapiens, UniProt P11308 1-479); details: protein: recombinant; tags: N-terminal GST; dsDNA, one strand shown
T4 sequence: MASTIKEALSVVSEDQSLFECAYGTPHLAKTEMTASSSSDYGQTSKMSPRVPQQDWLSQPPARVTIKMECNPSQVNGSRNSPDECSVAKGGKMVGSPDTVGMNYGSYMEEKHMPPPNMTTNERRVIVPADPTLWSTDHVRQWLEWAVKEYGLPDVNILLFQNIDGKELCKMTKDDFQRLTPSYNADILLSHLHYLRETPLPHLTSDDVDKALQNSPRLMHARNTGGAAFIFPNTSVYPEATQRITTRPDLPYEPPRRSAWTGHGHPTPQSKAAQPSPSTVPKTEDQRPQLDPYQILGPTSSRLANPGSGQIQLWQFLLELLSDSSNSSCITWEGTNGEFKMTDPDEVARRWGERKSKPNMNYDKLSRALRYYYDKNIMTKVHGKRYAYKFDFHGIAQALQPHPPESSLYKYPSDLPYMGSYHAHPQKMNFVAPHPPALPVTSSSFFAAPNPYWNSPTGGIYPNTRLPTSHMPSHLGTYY
How it was run: as §1

[5] = molecular target: ELF1 (Homo sapiens, UniProt P32519 1-619); details: protein: recombinant; tags: N-terminal GST; dsDNA, one strand shown
How it was run: as §1

[6] = molecular target: T5, EHF (Homo sapiens, UniProt Q9NZC4 1-300); details: protein: recombinant; tags: N-terminal GST; dsDNA, one strand shown
T5 sequence: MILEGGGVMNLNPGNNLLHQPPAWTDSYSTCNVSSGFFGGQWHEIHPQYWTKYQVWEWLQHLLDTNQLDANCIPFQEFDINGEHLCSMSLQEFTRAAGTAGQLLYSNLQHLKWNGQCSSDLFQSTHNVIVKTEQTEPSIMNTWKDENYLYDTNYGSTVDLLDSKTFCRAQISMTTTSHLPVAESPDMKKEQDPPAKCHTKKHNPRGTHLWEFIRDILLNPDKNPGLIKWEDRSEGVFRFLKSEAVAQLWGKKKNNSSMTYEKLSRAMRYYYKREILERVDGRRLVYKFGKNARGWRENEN
How it was run: as §1

[7] = molecular target: SPI1 (Homo sapiens, UniProt P17947 1-270); details: protein: recombinant; tags: N-terminal GST; dsDNA, one strand shown
How it was run: as §1

[8] = molecular target: SPIB (Homo sapiens, UniProt Q01892 1-262); details: protein: recombinant; tags: N-terminal GST; dsDNA, one strand shown
How it was run: as §1

[9] = molecular target: T6, ELK3 (Homo sapiens, UniProt P41970 1-407); details: protein: recombinant; tags: N-terminal GST; dsDNA, one strand shown
T6 sequence: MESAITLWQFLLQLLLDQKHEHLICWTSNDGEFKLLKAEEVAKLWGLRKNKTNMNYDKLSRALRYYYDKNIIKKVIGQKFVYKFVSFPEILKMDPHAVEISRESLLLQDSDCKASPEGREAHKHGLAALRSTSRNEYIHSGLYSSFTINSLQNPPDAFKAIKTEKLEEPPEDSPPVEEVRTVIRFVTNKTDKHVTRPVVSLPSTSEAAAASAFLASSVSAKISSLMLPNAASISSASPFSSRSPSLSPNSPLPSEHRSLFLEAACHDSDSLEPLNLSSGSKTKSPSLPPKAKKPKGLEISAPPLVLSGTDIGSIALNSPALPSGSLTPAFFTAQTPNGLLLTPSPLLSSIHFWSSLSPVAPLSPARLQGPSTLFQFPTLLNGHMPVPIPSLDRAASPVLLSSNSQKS
How it was run: as §1

[10] = molecular target: T7, FEV (Homo sapiens, UniProt Q99581 1-238); details: protein: recombinant; tags: N-terminal GST; dsDNA, one strand shown
T7 sequence: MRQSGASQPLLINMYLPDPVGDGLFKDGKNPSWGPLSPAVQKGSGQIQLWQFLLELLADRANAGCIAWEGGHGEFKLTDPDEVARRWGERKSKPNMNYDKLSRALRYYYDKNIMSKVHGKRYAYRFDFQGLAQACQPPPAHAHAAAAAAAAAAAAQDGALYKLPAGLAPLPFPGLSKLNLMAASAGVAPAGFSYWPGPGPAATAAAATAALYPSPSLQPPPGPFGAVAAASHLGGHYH
How it was run: as §1

[11] = molecular target: ETV5 (Homo sapiens, UniProt P41161 1-510); details: protein: recombinant; tags: N-terminal GST; dsDNA, one strand shown
How it was run: as §1

[12] = molecular target: HSF1 (Homo sapiens, UniProt Q00613 1-529); details: protein: recombinant; tags: N-terminal GST; chain copies: 3; dsDNA, one strand shown
How it was run: as §1

[13] = molecular target: T8, SPIC (Homo sapiens, UniProt Q8N5J4 1-248); details: protein: recombinant; tags: N-terminal GST; dsDNA, one strand shown
T8 sequence: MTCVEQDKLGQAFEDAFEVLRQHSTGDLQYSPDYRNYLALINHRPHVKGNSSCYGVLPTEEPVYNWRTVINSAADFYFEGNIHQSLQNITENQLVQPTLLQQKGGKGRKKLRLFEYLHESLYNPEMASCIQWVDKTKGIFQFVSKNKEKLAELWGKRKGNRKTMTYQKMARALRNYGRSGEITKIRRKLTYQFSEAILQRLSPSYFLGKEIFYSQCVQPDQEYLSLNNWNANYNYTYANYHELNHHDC
How it was run: as §1

[14] = molecular target: ELF4 (Homo sapiens, UniProt Q99607 1-663); details: protein: recombinant; tags: N-terminal GST; dsDNA, one strand shown
How it was run: as §1

[15] = molecular target: T9, ELK4 (Homo sapiens, UniProt P28324-2 1-405); details: protein: recombinant; tags: N-terminal GST; dsDNA, one strand shown
T9 sequence: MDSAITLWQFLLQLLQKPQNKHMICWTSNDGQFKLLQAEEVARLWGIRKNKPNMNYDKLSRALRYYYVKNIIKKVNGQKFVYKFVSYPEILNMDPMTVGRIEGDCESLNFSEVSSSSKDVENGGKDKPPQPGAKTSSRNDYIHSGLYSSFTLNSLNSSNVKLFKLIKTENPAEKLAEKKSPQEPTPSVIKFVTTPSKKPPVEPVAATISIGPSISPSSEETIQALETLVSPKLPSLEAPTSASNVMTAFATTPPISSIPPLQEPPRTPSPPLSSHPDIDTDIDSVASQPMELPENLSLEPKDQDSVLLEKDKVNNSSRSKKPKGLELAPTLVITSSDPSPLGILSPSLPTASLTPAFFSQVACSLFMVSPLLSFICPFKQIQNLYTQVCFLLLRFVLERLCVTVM
How it was run: as §1

[16] = molecular target: T10, ETV2 (Homo sapiens, UniProt O00321 1-342); details: protein: recombinant; tags: N-terminal GST; dsDNA, one strand shown
T10 sequence: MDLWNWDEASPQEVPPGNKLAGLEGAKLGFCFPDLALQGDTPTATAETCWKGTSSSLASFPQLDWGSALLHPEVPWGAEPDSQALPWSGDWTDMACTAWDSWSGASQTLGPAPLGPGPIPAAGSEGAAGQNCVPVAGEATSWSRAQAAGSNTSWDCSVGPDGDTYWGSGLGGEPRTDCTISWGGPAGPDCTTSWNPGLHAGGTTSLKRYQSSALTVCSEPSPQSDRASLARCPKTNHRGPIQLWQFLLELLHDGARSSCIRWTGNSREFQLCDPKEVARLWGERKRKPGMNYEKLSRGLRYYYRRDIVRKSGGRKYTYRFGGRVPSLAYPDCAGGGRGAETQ
How it was run: as §1

[17] = molecular target: T11, ELF3 (Homo sapiens, UniProt P78545 1-371); details: protein: recombinant; tags: N-terminal GST; dsDNA, one strand shown
T11 sequence: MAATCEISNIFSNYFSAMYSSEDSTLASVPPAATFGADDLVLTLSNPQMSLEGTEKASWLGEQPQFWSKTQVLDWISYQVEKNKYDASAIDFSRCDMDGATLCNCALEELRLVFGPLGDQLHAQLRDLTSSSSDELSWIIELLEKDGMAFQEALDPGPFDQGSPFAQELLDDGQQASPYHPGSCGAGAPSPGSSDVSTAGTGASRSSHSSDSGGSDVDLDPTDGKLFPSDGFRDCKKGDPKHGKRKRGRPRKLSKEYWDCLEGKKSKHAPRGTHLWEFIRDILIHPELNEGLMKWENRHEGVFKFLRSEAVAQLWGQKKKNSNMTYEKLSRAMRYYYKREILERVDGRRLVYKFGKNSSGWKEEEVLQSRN
How it was run: as §1

[18] = molecular target: CRX (Homo sapiens, UniProt O43186 1-299); details: protein: recombinant; tags: N-terminal GST; dsDNA, one strand shown
How it was run: as §1

[19] = molecular target: ETV1 (Homo sapiens, UniProt P50549 1-477); details: protein: recombinant; tags: N-terminal GST; dsDNA, one strand shown
How it was run: as §1

Sequence of ELF1 (P32519 whole entry): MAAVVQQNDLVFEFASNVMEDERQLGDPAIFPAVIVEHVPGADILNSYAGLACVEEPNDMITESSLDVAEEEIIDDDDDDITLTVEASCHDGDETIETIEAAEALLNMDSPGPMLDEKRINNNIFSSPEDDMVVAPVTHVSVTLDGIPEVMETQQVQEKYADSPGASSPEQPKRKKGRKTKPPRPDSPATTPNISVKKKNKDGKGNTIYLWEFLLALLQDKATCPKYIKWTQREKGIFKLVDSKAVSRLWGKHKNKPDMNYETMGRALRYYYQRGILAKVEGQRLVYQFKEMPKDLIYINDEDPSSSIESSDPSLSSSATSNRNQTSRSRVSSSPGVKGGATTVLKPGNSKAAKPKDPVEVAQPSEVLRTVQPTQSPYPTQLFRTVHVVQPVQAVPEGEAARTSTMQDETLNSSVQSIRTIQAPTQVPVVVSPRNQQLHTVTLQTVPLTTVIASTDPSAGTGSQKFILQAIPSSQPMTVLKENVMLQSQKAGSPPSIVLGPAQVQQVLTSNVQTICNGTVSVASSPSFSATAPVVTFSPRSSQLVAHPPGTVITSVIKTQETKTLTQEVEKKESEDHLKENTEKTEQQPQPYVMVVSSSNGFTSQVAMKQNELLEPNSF
Sequence of ETV1 (P50549 whole entry): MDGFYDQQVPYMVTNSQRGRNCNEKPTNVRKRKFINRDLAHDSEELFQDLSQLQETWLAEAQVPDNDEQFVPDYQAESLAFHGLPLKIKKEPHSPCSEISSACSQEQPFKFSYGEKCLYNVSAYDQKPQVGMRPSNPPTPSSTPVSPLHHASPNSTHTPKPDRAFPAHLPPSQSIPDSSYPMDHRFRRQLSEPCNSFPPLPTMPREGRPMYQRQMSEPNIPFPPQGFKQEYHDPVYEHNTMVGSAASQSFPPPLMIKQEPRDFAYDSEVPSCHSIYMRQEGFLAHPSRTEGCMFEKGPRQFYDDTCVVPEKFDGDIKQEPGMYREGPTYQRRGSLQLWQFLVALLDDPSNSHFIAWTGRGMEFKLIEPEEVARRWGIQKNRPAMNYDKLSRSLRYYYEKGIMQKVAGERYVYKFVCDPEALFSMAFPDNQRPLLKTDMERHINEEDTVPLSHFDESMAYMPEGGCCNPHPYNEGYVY
Sequence of CRX (O43186 whole entry): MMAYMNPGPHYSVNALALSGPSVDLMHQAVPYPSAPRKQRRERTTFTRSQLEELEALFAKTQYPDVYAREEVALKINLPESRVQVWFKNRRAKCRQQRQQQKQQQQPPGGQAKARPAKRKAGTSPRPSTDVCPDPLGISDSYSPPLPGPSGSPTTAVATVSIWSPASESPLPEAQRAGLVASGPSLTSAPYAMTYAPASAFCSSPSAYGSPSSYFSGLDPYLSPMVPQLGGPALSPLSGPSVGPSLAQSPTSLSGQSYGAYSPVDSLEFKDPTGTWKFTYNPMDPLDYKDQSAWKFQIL
Sequence of HSF1 (Q00613 whole entry): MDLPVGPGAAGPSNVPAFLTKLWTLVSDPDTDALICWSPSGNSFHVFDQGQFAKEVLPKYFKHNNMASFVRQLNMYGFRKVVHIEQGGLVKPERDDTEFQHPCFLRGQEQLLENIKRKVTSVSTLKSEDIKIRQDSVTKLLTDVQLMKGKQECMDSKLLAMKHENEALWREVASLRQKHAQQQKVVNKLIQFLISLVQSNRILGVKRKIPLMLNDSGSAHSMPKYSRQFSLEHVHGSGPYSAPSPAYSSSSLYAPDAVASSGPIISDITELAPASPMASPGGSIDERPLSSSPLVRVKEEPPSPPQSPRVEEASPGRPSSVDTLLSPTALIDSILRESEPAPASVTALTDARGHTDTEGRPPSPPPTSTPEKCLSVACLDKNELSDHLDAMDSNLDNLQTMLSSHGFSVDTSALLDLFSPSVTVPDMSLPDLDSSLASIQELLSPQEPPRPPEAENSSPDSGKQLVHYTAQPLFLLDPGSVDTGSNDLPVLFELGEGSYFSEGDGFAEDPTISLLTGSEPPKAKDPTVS
Sequence of ETV5 (P41161 whole entry): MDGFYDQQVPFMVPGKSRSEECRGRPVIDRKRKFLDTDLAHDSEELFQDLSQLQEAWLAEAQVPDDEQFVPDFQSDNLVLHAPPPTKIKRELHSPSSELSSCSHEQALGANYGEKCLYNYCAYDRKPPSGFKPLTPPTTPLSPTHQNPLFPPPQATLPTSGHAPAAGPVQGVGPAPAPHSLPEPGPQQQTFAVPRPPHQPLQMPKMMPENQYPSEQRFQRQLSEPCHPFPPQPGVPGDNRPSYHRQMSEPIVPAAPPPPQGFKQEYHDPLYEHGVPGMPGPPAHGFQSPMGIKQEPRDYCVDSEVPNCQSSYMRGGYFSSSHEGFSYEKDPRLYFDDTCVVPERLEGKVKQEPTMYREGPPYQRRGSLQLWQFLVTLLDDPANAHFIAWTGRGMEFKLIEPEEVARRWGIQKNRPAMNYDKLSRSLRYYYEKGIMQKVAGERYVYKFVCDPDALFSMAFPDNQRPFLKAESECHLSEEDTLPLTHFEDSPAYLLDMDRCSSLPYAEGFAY
Sequence of ELF4 (Q99607 whole entry): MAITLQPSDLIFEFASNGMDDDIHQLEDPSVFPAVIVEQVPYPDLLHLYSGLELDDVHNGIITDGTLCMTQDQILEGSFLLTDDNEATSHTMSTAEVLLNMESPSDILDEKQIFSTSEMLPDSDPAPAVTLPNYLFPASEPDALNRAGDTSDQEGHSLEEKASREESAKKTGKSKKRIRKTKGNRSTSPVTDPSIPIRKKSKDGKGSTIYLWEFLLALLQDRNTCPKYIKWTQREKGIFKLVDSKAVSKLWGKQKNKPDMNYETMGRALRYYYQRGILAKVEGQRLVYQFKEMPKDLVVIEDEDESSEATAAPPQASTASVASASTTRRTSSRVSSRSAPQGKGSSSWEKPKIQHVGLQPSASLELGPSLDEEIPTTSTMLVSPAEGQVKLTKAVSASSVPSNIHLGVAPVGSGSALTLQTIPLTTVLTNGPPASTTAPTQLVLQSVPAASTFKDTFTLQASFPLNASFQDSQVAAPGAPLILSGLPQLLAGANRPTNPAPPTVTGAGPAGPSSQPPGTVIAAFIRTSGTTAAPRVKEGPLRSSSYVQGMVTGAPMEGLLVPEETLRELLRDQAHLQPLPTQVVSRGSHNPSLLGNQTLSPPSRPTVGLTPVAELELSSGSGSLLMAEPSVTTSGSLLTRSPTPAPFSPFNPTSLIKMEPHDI
Sequence of SPIB (Q01892 whole entry): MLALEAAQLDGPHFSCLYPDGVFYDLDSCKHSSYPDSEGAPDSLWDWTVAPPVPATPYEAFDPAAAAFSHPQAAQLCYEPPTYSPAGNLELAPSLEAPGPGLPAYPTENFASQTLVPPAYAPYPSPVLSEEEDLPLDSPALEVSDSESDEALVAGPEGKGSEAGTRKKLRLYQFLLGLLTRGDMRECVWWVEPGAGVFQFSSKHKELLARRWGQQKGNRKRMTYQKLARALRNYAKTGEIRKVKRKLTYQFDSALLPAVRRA

Sequence: AAACCT
- binding signal [1]: 1.15 fold enrichment (6-mer frequency, TF over GST control)
- binding signal [2]: 1.01 fold enrichment (6-mer frequency, TF over GST control)
- binding signal [3]: 1.17 fold enrichment (6-mer frequency, TF over GST control)
- binding signal [4]: 1.12 fold enrichment (6-mer frequency, TF over GST control)
- binding signal [5]: 1.19 fold enrichment (6-mer frequency, TF over GST control)
- binding signal [6]: 1.16 fold enrichment (6-mer frequency, TF over GST control)
- binding signal [7]: 1.18 fold enrichment (6-mer frequency, TF over GST control)
- binding signal [8]: 1.11 fold enrichment (6-mer frequency, TF over GST control)
- binding signal [9]: 1.15 fold enrichment (6-mer frequency, TF over GST control)
- binding signal [10]: 1.08 fold enrichment (6-mer frequency, TF over GST control)
- binding signal [11]: 1.13 fold enrichment (6-mer frequency, TF over GST control)
- binding signal [12]: 1.15 fold enrichment (6-mer frequency, TF over GST control)
- binding signal [13]: 1.09 fold enrichment (6-mer frequency, TF over GST control)
- binding signal [14]: 1.16 fold enrichment (6-mer frequency, TF over GST control)
- binding signal [15]: 1.2 fold enrichment (6-mer frequency, TF over GST control)
- binding signal [16]: 1.19 fold enrichment (6-mer frequency, TF over GST control)
- binding signal [17]: 1.19 fold enrichment (6-mer frequency, TF over GST control)
- binding signal [18]: 1.24 fold enrichment (6-mer frequency, TF over GST control)
- binding signal [19]: 1.15 fold enrichment (6-mer frequency, TF over GST control)
